A selection: hits, their analogues and other compounds. The true share with any hit is near 13%.
miR-21 reporter: qHTS Assay for Modulators of miRNAs and/orActivators of miR-21. Potency, µM (top dose mostly 38.3 µM), usual class: activators. HeLa miR-21 FLuc reporter, luciferase, 48 h. 340,000 tested, under 10 active;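 also: miR-21 action dims this reporter so a rising signal means less miR-21 action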
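Compounds were titrated across several concentrations (up to approximately 40 uM) and incubated 48 hours with HeLa miR-21-FLuc reporter cells (miR-21 target sequence downstream of FLuc, endogenous miR-21). Readout was firefly luciferase luminescence after lytic detection reagent.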
ALDH1A1 inh: qHTS Assay for Inhibitors of Aldehyde Dehydrogenase 1 (ALDH1A1) | Purified ALDH1A1, NADH fluorescence, propionaldehyde substrate | Aldehyde dehydrogenase 1A1 (Homo sapiens), P00352 | hit rate 7.3% among 220,000 | AID 1030, 2008 | Potency, µM (series often up to 75.3 µM), actives largely listed as inhibitors; active = well fitted inhibition curve with a large enough effect, not every such curve was filed as active; inconclusive = small, poorly fitted or top-dose-only effect, or another doubt; inactive = no such curve, though single readings can be large or run the other way
G9a inh: qHTS Assay for Inhibitors of Histone Lysine Methyltransferase G9a. G9a H3K9 monomethylation, AlphaScreen, 2 h. hit rate 8.8% among 350,000. Histone-lysine N-methyltransferase EHMT2 (Homo sapiens), Q96KQ7. Potency, µM (titrated, usually from 102 µM), usual class: inhibitors. AID 504332, 2011; also: nearly all actives have a fitted effect of over 75% in size
Target sequence (Q96KQ7 913-1193 limits assumed): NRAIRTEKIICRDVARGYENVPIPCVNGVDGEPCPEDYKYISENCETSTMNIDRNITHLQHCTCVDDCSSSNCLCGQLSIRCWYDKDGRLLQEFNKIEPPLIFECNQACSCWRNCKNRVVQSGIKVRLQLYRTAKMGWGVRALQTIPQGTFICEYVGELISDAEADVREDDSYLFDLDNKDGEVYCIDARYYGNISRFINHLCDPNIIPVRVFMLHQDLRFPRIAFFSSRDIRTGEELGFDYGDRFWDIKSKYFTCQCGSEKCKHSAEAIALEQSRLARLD
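Readings reflect AlphaScreen signal from monomethyl-H3K9 antibody detection. HMT at 20 nM; substrate b-H3K9 500 nM; cofactor SAM 20 uM; 2 h RT reaction; compounds tested as titrations in qHTS with 15 min preincubation.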
JMJD2E inh: qHTS Assay for Inhibitors of Human Jumonji Domain Containing 2E (JMJD2E); hit rate 1.6% among 230,000; JMJD2E catalytic domain, FDH-coupled NADH fluorescence (FDH is formaldehyde dehydrogenase); Lysine-specific demethylase 4E (Homo sapiens), B2RXH2; Potency, µM (highest dose often 57.1 µM), hits mostly inhibitors; active = well fitted inhibition curve with a large enough effect, not every such curve was filed as active; inconclusive = small, poorly fitted or top-dose-only effect, or another doubt; inactive = no such curve, though single readings can be large or run the other way; also: nearly all actives have a fitted effect of over 50% in size
Sfp PPTase inh: qHTS Assay for Inhibitors of Bacillus subtilis Sfp phosphopantetheinyl transferase (PPTase) | 4'-phosphopantetheinyl transferase ffp (Bacillus subtilis), Q9F4F7 | Biochemical Sfp PPTase activity, qHTS | Potency, µM, hits mostly inhibitors | hit rate 3.5% among 310,000;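 also: the enzyme is Sfp with the accession as filed and its product quenches rhodamine fluorescence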
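Sfp 15 nM + cpd, 15 min RT; start w/ rhodamine-CoA 5 uM, BHQ-2-YbbR 12.5 uM (final); 50 mM Hepes pH 7.6, 10 mM MgCl2, 0.01% NP-40, 0.01% BSA; read 525/598 nm at 0 and 30 min.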
Lamin A splicing: qHTS Assay for Modulators of Lamin A Splicing | HeLa LMNA splicing GFP/RFP minigene ratio, 48 h | hit rate 0.01% among 200,000 | Potency, µM (titrated, usually from 46.1 µM), hits mostly inhibitors; active = well fitted inhibition curve with a large enough effect in the signal ratio, with a control signal flat, not every such curve was filed as active; inconclusive = small, poorly fitted or top-dose-only effect, or effect the other way, or a change in a side signal; the % refers to the signal ratio
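S3 HeLa cells stably expressing lamin A-EGFP splicing minigene plus DsRed2, 600 cells/well, 48 h compound exposure at 37C. Laser-scanning cytometry; analysed as GFP (500-530 nm)/RFP (575-640 nm) total intensity ratio; 0.5% DMSO vehicle.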
Hits are given with their value; [ ] = remark or other dose. Unless noted, calls follow the shape of the dose curve; as a rule, active = well fitted curve in the direction sought with a large enough effect; inconclusive = small, poorly fitted or top-dose-only effect, or another doubt; inactive = no such curve, though single readings can be large; an effect the other way counts as inactive or inconclusive.

What do the screens show for `COc1ccc(CNC(=O)CCNC(=O)N2CCn3c2nc2ccccc23)cc1`?
miR-21 reporter: inactive; G9a inh: 45µM; Sfp PPTase inh: inactive

How did Oc1ccc(O)c(/C(=N/Nc2ccccc2)c2ccccc2)c1 do in these assays?
miR-21 reporter: inactive; G9a inh: 1.26µM; Sfp PPTase inh: inactive

Results for Cc1ccc(NC(=O)CSCc2cc(=O)n3cc(C)sc3n2)cc1 ?
miR-21 reporter: inactive; G9a inh: inactive; Sfp PPTase inh: inactive

Results for CCOCC(=O)Nc1cc(Cl)c(OC)cc1OC ?
miR-21 reporter: inactive; ALDH1A1 inh: inactive; G9a inh: inactive; JMJD2E inh: inactive; Sfp PPTase inh: inactive; Lamin A splicing: inconclusive

What do the screens show for `Cc1ncsc1CCC(=O)N1CCCC(C(=O)c2ccc3c(c2)OCO3)C1` (stereo not drawn)?
miR-21 reporter: inactive; ALDH1A1 inh: inconclusive; G9a inh: inactive; JMJD2E inh: inconclusive; Sfp PPTase inh: inactive; Lamin A splicing: inconclusive

Results for Cc1c(N/C=C(\Cl)C(=O)C(F)(F)F)c(=O)n(-c2ccccc2)n1C ?
miR-21 reporter: inactive; ALDH1A1 inh: 32µM; G9a inh: 25µM; JMJD2E inh: inconclusive; Sfp PPTase inh: 22µM

What do the screens show for `CC/C=C\C/C=C\C/C=C\C/C=C\C=C\C(O)CCCC(=O)O` (stereo not drawn)?
ALDH1A1 inh: inactive; JMJD2E inh: inactive; Sfp PPTase inh: inactive

What do the screens show for `Cc1ccc(/C=N/N=C2/NC(=O)C(CC(=O)Nc3ccc(Cl)cc3)S2)o1` (stereo not drawn)?
miR-21 reporter: inactive; ALDH1A1 inh: inactive; G9a inh: inactive; JMJD2E inh: inactive; Sfp PPTase inh: 35.5µM; Lamin A splicing: inactive

What do the screens show for `CC(=O)Nc1nc2n(n1)C(c1ccccc1)C=C(c1ccccc1)N2` (stereo not drawn)?
miR-21 reporter: inactive; ALDH1A1 inh: inconclusive; G9a inh: inconclusive; JMJD2E inh: inconclusive; Sfp PPTase inh: inconclusive; Lamin A splicing: inactive

Results for Cc1ccc(C2=C/C(=C/c3cccnc3)C(=O)O2)c(C)c1 ?
miR-21 reporter: inactive; ALDH1A1 inh: inconclusive; G9a inh: inconclusive; JMJD2E inh: inactive; Sfp PPTase inh: 50.1µM; Lamin A splicing: inactive

How did Cc1ccc(Nc2nc3ccccc3c(=O)[nH]2)cc1C do in these assays?
miR-21 reporter: inactive; ALDH1A1 inh: inactive; G9a inh: inactive; JMJD2E inh: inactive; Sfp PPTase inh: inactive; Lamin A splicing: inactive

Results for COc1ccc(-c2nn(-c3ccccc3)cc2/C=N/Nc2ccc(Cl)c(C(=O)O)c2)cc1OC ?
miR-21 reporter: inactive; G9a inh: 40µM; JMJD2E inh: inconclusive; Sfp PPTase inh: inactive

How did CCc1[nH]nc2c1C(c1cccc(OC(=O)N3CCOCC3)c1)C(C#N)=C(N)O2 (stereo not drawn) do in these assays?
miR-21 reporter: inactive; ALDH1A1 inh: inconclusive; G9a inh: inactive; JMJD2E inh: inactive; Sfp PPTase inh: inactive; Lamin A splicing: inactive

Results for Cc1cc(C)nc(NN=C(c2ccccc2)c2ccccc2)n1 ?
miR-21 reporter: inconclusive; ALDH1A1 inh: inconclusive; G9a inh: inactive; JMJD2E inh: inactive; Sfp PPTase inh: inactive; Lamin A splicing: inconclusive

What do the screens show for `FC(F)Oc1ccc(/C=N/N2CCCCC2)c(OC(F)F)c1`?
miR-21 reporter: inactive; ALDH1A1 inh: inactive; G9a inh: 56µM; JMJD2E inh: inactive; Sfp PPTase inh: inactive; Lamin A splicing: inactive

What do the screens show for `COc1ccc(-c2nc3ccccc3nc2-c2ccc(OC)c(OC)c2)cc1OC`?
miR-21 reporter: inactive; G9a inh: 20µM; Sfp PPTase inh: inactive

Results for c1ccc(-c2ccccc2OCCCN2CCOCC2)cc1 ?
miR-21 reporter: inactive; ALDH1A1 inh: inactive; JMJD2E inh: inactive; Sfp PPTase inh: inactive

Results for COc1ccc(C(CNC(=O)c2[nH]c(C)c(C(C)=O)c2C)N2CCOCC2)cc1 (stereo not drawn) ?
G9a inh: inactive

How did COc1cc(CNc2ccc(N3CCCC3)cc2)ccc1OCc1ccccc1 do in these assays?
miR-21 reporter: inactive; ALDH1A1 inh: 7.9µM; G9a inh: inconclusive; JMJD2E inh: 6.3µM; Sfp PPTase inh: inconclusive; Lamin A splicing: inactive

Results for Cc1cc(C)c(NC(=O)CNC(=O)COC(=O)CN2C(=O)NC3(CCCC3)C2=O)c(C)c1 ?
G9a inh: inactive
